Compound activity (PubChem)
HEK293 cAMP ctrl = raises cAMP in parental HEK293 cells, TSHR agonist counter-screen; parental HEK293 CNG cAMP sensor, membrane potential fluorescence; hit rate 2.5% among 73,000; Potency, µM (titrated, usually from 57.1 µM), without a hit: at the highest dose activation, actives largely listed as activators; note: % of control where 0% means no effect; nearly all actives have a fitted effect of over 55% in size
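Counterscreen for endogenous-receptor signalling: CNG-channel HEK 293 cells report cAMP rise by membrane depolarization. After 60 min dye equilibration with 100 uM RO 20-1724, compounds incubated 30 min before bottom-read fluorescence at 590 nm.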
TSHR ag = TSH receptor (human) agonism; P16473; HEK293-CNG-TSHR cells (CNG channel as cAMP sensor), membrane potential dye, cAMP; Potency, µM (doses to about 57.1 µM), for inactives: at the top dose activation, actives largely listed as activators; hit rate 0.48% among 73,000; AID 926; active = well fitted activation curve with a large enough effect in the main read-out, with a control signal flat, not every such curve was filed as active; inconclusive = small, poorly fitted or top-dose-only effect, or a change in a side signal; inactive = no such curve, though single readings can be large or run the other way; % of control where 0% means no effect;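 note: the control signal comes from parental cells without the receptor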
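HEK 293 cells stably expressing TSHR and a modified CNG channel, with CNG-only parental cells as counterscreen, were preloaded 60 min at room temperature with membrane potential dye containing 100 uM RO 20-1724. Compound exposure was 30 min, and depolarization was read as fluorescence at 590 nm.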
GBA activity = alters purified human glucocerebrosidase activity. Potency, µM. P04062. AID 360. hit rate 1.1% among 48,000. purified enzyme, resorufin glucoside fluorescence (screen aimed at inhibitors), 20 min; in the data active = potency below about 15 µM; inconclusive = mostly about 16 µM to 33 µM;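 note: the screen sought inhibitors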
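Wild-type enzyme at 0.2 nM final in 50mM citric acid/KH2PO4, 10mM sodium taurocholate, 0.01% tween-20, pH 5.9, with resorufin beta-D-glucopyranoside at 30 uM final. Compounds titrated, 20 min at RT, red fluorescence read; AC50 from titration.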
Caspase-7 inhib = blocks human caspase-7 allosterically or competitively; Potency, µM (titrated, usually from 57.5 µM), for inactives: at the highest dose activity change, negative = inhibition, hits mostly inhibitors; hit rate 0.02% among 75,000; P55210; recombinant caspase-7, Ac-DEVD-AFC fluorescence rate; AID 889; active = well fitted inhibition curve with a large enough effect in the main read-out, with a control signal flat, not every such curve was filed as active; inconclusive = small, poorly fitted or top-dose-only effect, or a change in a side signal; note: % of control where 0% means no effect
Target sequence (P55210 24-198 limits assumed): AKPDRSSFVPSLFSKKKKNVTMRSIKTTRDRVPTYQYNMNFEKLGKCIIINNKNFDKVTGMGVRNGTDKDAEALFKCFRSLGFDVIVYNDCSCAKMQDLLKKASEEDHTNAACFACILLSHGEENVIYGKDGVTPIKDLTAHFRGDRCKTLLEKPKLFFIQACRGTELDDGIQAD
Target sequence (P55210 207-303 limits assumed): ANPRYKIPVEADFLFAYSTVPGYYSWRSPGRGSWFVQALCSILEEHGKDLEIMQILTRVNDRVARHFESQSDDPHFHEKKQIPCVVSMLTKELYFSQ
ERK AVP block = inhibitors of vasopressin-stimulated ERK signaling pathway | HEK293-V1b, vasopressin-stimulated pERK AlphaScreen | Potency, µM (highest dose often 57.5 µM), inactives show at the highest dose activity, negative = inhibition, hits mostly inhibitors | hit rate 0.99% among 72,000 | AID 995; note: % is set by controls: 0 for no effect and ±100 for the full control effect; nearly all actives have a fitted effect of over 55% in size
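HEK293 cells stably expressing V1b receptor, seeded overnight in 1% FBS, were treated with compounds for 30 min at 37C, then stimulated 5 min with 25 nM vasopressin; phospho-ERK read by AlphaScreen SureFire after lysis.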
Casp1 inh = blocks human caspase-1 allosterically or competitively. AID 900. hit rate 0.03% among 75,000. Caspase-1 enzyme, Ac-WEHD-AFC fluorogenic rate. Potency, µM (highest dose often 57.5 µM), inactives show at the top dose activity change, negative = inhibition, most hits filed as inhibitors;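 note: plate controls were vehicle for no effect and no substrate for full effect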
Target sequence (P29466 120-297 limits assumed): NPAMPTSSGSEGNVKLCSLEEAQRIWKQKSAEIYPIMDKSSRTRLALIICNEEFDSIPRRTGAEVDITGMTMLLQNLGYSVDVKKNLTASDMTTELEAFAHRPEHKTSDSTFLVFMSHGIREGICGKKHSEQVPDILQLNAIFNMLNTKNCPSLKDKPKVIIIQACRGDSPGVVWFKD
Target sequence (P29466 317-404 limits assumed): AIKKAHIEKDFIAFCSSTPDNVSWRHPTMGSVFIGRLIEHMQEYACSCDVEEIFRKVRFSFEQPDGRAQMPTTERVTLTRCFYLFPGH
Numbers without * were called inactive; i = inactive; ? = inconclusive; · = no result given; [ ] = remark or other dose. Only some compounds are listed: those with a hit (about 4.5% of all), similar ones and a draw of the others. Unless noted, calls come from the whole dose curve; as a rule, active = well fitted curve in the direction sought with a large enough effect; inconclusive = small, poorly fitted or top-dose-only effect, or another doubt; inactive = no such curve, though single readings can be large; an effect the other way counts as inactive or inconclusive. Potency is the fitted concentration of half-maximal effect.

SMILES	HEK293 cAMP ctrl	TSHR ag	GBA activity	Caspase-7 inhib	ERK AVP block	Casp1 inh
CCCCNc1cc(C)nc(NCc2ccccc2)n1	6.3µM*	?	6.3*	-2%	?	-1%
CCn1c(SCC(=O)Nc2ccccc2C(=O)OC)nnc1-c1ccoc1C	32µM*	?	>77	-2%	-3%	2%
CC(=O)C1(O)C(C)CC2C3CCC4CC(O)CCC4(C)C3=CCC21C (stereo not given)	13µM*	?	·	-4%	-6%	-5%
COc1ccc(C(=O)N2CCC[C@@]3(CCN(c4ccccc4)C3)C2)cc1	13µM*	?	·	-5%	0%	-5%
O=C(Nc1nccs1)c1c(O)c2cccc3c2n(c1=O)CCC3	1.3µM*	?	>77	-4%	-2%	0%
COCCN1Cc2cccc(C(=O)Nc3ccc(S(=O)(=O)N4CCCCC4)cc3)c2C1=O	13%	·	15*	1%	13%	0%
CC(C)(C)NC(=O)NC(=O)COc1ccccn1	10µM*	?	>77	1%	-3%	-1%
CCn1c(CC(=O)Nc2ccccc2)nnc1SCC(=O)Nc1ccccc1C(=O)OC	4%	6%	>77	-5%	-14%	-5%
CC(=O)N1CCC2(CC1)CN(Cc1ccccc1)C2	11%	0%	·	-1%	1%	0%
CCOC(=O)c1cnc(-n2cc(C)cn2)nc1Nc1ccccc1OC	20%	·	12*	0%	-5%	-1%
COc1cc(C2NC(=O)NC(c3ccccc3)=C2C(C)=O)ccc1OCC(=O)O (stereo not given)	32µM*	?	>77	?	-4%	·
O=C(c1cccs1)N(CC1CCCO1)c1nc(-c2ccccc2)cs1 (stereo not given)	16µM*	?	>77	-3%	14%	0%
Oc1ccccc1C1=Nc2nc3ccccc3n2C(c2ccccc2)C1 (stereo not given)	13%	9%[11.4 µM]	15*	-6%	-14%	-5%
O=C1CCCCC1Sc1nnc(Cc2cccs2)n1CCc1ccccc1 (stereo not given)	10µM*	?	·	-4%	-9%	0%
O=C(Nc1ccccc1N1CCCCC1)c1cccs1	25µM*	?	>77	1%	34%	-3%
O=c1c[n+](CCCC[n+]2cc(=O)o[nH]2)[nH]o1	5%[11.4 µM]	-4%[11.4 µM]	·	0%[11.5 µM]	-5%[11.5 µM]	-2%[11.5 µM]
COCCn1c(SCC(=O)N2CCC(C)CC2)nc2ccccc2c1=O	20µM*	?	>77	-1%	-7%	2%
Cc1cc(=Nc2ccc3c(c2)c(N)cc(C)[n+]3C)nc(N)n1C	1%[11.4 µM]	1%[11.4 µM]	·	-3%[11.5 µM]	5%[11.5 µM]	4%[11.5 µM]
CC1CN(S(=O)(=O)c2ccccc2)CC(C)O1 (stereo not given)	3%	2%	>77	2%	-17%	-3%
CCOC(=O)c1ccc(NC(=O)c2cccc(S(=O)(=O)N3CCOCC3)c2)cc1	21%	11%	·	-1%	5µM*	-4%
Clc1ccc(Cn2c(CN3CCCC3)nc3ccccc32)cc1	?	?	·	0%[25.7 µM]	12%[25.7 µM]	0%[25.7 µM]
Cc1ccc(CNC(=O)[C@H](C)[C@@H]2C[C@@]2(C)[C@@H](NC(=O)OCc2ccccc2)c2ccccc2)o1	?	?	·	-5%	4%	-4%
CS(=O)(=O)N1CCC2(CC1)CN(c1ccc(-c3ccccc3)cc1)C2	-6%	3%	·	-3%	-15%	-4%
Clc1ccc(CN2CCCN(Cc3ccc(Cl)cc3)C2c2cc3ccccc3c3ccccc23)cc1	5%[11.4 µM]	17%[11.4 µM]	·	0%[11.5 µM]	2%[11.5 µM]	4%[11.5 µM]
COc1ccc(OC)c(CCNC(=O)CS(=O)(=O)Cc2nc(-c3ccccc3C)oc2C)c1	16µM*	?	?	1%	9%	0%
SMILES	HEK293 cAMP ctrl	TSHR ag	GBA activity	Caspase-7 inhib	ERK AVP block	Casp1 inh
N#CC1=C(N)Oc2n[nH]c(-c3ccncc3)c2C1c1ccsc1 (stereo not given)	5%	1%	>77	-2%	10µM*	0%
CCCn1c(C)nc2c(NC(C)CN(C)C)nc(C)nc21 (stereo not given)	-3%	3%	·	-2%	0%	0%
CC(=O)Nc1cc(CN2CCCCC2)c(O)c2ncccc12	21%[11.4 µM]	-2%[11.4 µM]	·	2%[11.5 µM]	29%[11.5 µM]	-1%[11.5 µM]
c1ccc(-c2c3ccccc3nc3[nH]c4ccccc4c23)cc1	10µM*	?	·	-9%	11%	-5%
CS(=O)(=O)N1CCC(C(=O)Nc2ccc(Oc3ccccc3)cc2)CC1	5%	4%	14*	-1%	-8%	-1%
CCOc1ccc(NC(=O)c2ccncc2)cc1	14%	22%	i	0%	10%	0%
Cc1ccc(-c2nnc3n2N=C(c2ccccc2)CS3)cc1	-4%	8%	·	0%	·	-3%
Cc1ccc2c(c1)N(CC(=O)NCCN1CCOCC1)C(=O)CO2	0%	4%	·	0%	·	-1%
CCOC(=O)C1CCCN(C(=O)CCC(=O)Nc2ccc3nc(N4CCOCC4)cc(C)c3c2)C1 (stereo not given)	4%	-2%	2.6*	-3%	-23%	-2%
COC(=O)NC(c1cccs1)C(C(C)=O)C(=O)OC (stereo not given)	6%[11.4 µM]	4%[11.4 µM]	·	1%[11.5 µM]	14%[11.5 µM]	3%[11.5 µM]
CCOc1ccc(-c2nnc3sc(COc4ccc(Cl)cc4)nn23)cc1	25µM*	?	>77	-1%	-5%	-3%
CCN1CCN(c2ccc(NC(=O)COc3ccccc3Cl)cc2)CC1	-24%	-8%	15*	-1%	-26%	-3%
CS(=O)(=O)N1CCC2(CCCN(Cc3ccc(C#N)cc3)C2)CC1	?	?	·	-3%	3%	-1%
CCNc1ncc2nc(-c3ccccc3)c(=O)n(CCOC)c2n1	?	?	·	?	7%	·
COCCOC(=O)c1c(C)oc2ccc(OCC=C(C)C)cc12	?	?	·	-3%	·	-5%
COc1ccc(O)c(C(=O)CC(=O)c2ccccc2)c1	6%	12%	·	-5%	22%	-5%
CCOC(=O)c1cnn(-c2nc(-c3ccccc3)nc3c2COC(C)(C)C3)c1N	21%	25µM*	>77	0%	-12%	1%
O[C@@H]1[C@@H](OCc2ccccc2)OC[C@H](O)[C@@H]1O	21%[11.4 µM]	4%[11.4 µM]	·	-1%[11.5 µM]	17%[11.5 µM]	0%[11.5 µM]
COc1ccccc1OCC(=O)Nc1ccc(S(=O)(=O)N2CCCCCC2)cc1	?	?	·	-2%	25µM*	-1%
CC1(C)CC(=O)c2cc(C(=O)NCc3ccco3)c(=O)n(-c3ccc(Cl)cc3)c2C1	?	?	>77	-1%	-14%	1%
COc1cccc(OCc2nnc(SC)n2C)c1	8%	0%	>77	2%	-17%	2%
O=C(O)CSc1nnc(CNc2ccc(Cl)cc2)n1Cc1ccccc1	32µM*	?	>77	0%	0%	0%
